Bioassay records deposited in PubChem by National Center for Advancing Translational Sciences (NCATS).
Only a selection was taken, and hits are over-represented in it overall.
TbPYK inhibitor – inhibitors of Trypanosoma brucei pyruvate kinase. AID 624173. 410,000 tested, 0.12% active. Q57TT1. TbPYK enzyme, Kinase-Glo Plus ATP luminescence, 45 min. Potency, µM (doses to about 76.8 µM), without a hit: at the top dose activity, negative = inhibition, hits mostly inhibitors; note: potency is the fitted concentration of half-maximal effect; % is set by controls: 0 for no effect and ±100 for the full control effect; nearly all actives have a fitted effect of over 50% in size
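Glycolytic pyruvate kinase of T. brucei was incubated with substrate, test compound and 130 uM ADP for 45 minutes at room temperature. Luminescent Kinase-Glo Plus signal was measured after 10 minutes.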
Cycloheximide cs – counter-screen for Shiga toxin inhibitors: cycloheximide protein synthesis inhibition | cell reporter, cycloheximide protein synthesis inhibition counterscreen | max response, % | 300,000 tested, 12% active | AID 2314; in the data active = max response mostly above about 13%, no sharp cut-off; inactive = mostly below about 14%; note: read at 38.3 µM for the half of the compounds with a filed dose; 0% is about no effect
RE007 growth inh – less growth of the S. pombe RE007 Vpr strain. Potency, µM (doses to about 92.2 µM), for the others: at the highest dose activity change, negative = less growth, hits mostly inhibitors. S. pombe RE007 Vpr strain, BacTiter-Glo ATP luminescence, 24 h. 360,000 tested, 0.21% active. AID 651644; active = well fitted falling curve with a large enough effect; inconclusive = small, poorly fitted or top-dose-only effect; inactive = no such curve, though single readings can be large or run the other way; note: potency is the fitted concentration of half-maximal effect; % is set by controls: 0 for no effect and ±100 for the full control effect; nearly all actives have a fitted effect of over 50% in size
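Fission yeast RE007 carrying one integrated HIV-1 vpr copy, seeded at OD 0.01 in PMG+AL medium with 23 nL pinned compound. Grown 24 h at 30 degrees; viability read by BacTiter-Glo luminescence after 5 min.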
LmPK inh – inhibitors of Leishmania mexicana pyruvate kinase; Q27686; purified LmPK, Kinase-Glo ATP luminescence, 1 h; Potency, µM (highest dose often 57.5 µM), without a hit: top-dose activity change, negative = inhibition, hits mostly inhibitors; 290,000 tested, 0.37% active; AID 1721; note: potency is the fitted concentration of half-maximal effect; % is set by controls: 0 for no effect and ±100 for the full control effect
Target sequence (Q27686 whole entry, looked up): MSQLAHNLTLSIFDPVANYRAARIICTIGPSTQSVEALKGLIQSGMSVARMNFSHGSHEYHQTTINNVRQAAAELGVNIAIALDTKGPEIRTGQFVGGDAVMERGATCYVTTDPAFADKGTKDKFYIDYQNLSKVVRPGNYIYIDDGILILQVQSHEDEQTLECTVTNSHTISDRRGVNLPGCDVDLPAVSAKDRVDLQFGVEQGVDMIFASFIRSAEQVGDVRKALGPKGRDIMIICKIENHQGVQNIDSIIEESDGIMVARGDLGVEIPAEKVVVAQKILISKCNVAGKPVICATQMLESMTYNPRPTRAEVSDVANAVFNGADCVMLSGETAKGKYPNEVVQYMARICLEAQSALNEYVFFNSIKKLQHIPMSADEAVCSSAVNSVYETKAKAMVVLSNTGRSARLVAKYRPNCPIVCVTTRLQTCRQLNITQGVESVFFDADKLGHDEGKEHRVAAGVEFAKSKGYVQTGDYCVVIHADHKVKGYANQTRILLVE
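0.1 nM LmPK, 0.5 mM PEP, 0.1 mM ADP; 50 mM imidazole pH 7.2, 7 mM MgCl2, 50 mM KCl; 1 h RT. Kinase-Glo luminescence readout, normalized to no-enzyme (full inhibition) and uninhibited wells.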
FBPA Giardia inh – Giardia lamblia aldolase inhibition. A8B2U2. purified Giardia FBPA. Potency, µM (series often up to 59.6 µM), inactives show at the top dose activity, negative = inhibition, actives largely listed as inhibitors. 290,000 tested, 0.71% active. AID 2451; note: potency is the fitted concentration of half-maximal effect; % is set by controls: 0 for no effect and ±100 for the full control effect; nearly all actives have a fitted effect of over 55% in size
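40 nM FBPA preincubated 10 min at RT with compound (up to 57.5 uM final), then substrate plus GAPDH/TPI/NAD/arsenate coupling and diaphorase/resazurin added. Fluorescence read after 20 min at RT, 525/598 nm.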
Shiga toxin inh – blocks Shiga toxin action in Vero cells; inhibition, % at 38.7 µM; 290,000 tested, 9.2% active; Vero cells, Shiga toxin protein synthesis inhibition reporter; in the data active = inhibition mostly above about 28%, no sharp cut-off; inactive = mostly below about 43%; note: 0% is about no effect
Active calls of the source: *; ? = inconclusive; . = no result shown; [ ] = another dose, or the depositor's remark. Unless noted, calls come from the whole dose curve; as a rule, active = well fitted curve in the direction sought with a large enough effect; inconclusive = small, poorly fitted or top-dose-only effect, or another doubt; inactive = no such curve, though single readings can be large; an effect the other way counts as inactive or inconclusive.

SMILES | TbPYK inhibitor | Cycloheximide cs | RE007 growth inh | LmPK inh | FBPA Giardia inh | Shiga toxin inh
O=C(Nc1ccc2ccccc2c1)c1ccc(Cl)cc1 | -2% | 41* | 0% | -7% | 9% | 68*
COc1ccc(OC)c(/C=N/Nc2nc(C)cc(=O)[nH]2)c1 | -4% | 5 | 3% | 6% | -28% | 10
Cc1ccc2nc(C3CCCN(C(=S)Nc4cccc(C)c4C)C3)[nH]c2c1 (centres undefined) | 0% | 2 | -20% | -2% | -4% | 19
CCc1ccc(NC(=O)C2CCCN2S(=O)(=O)c2cccc3nsnc23)cc1 (centres undefined) | 1% | . | . | . | . | .
Nc1nonc1C(=O)N/N=C/c1ccc(-c2ccc(Cl)c(C(=O)O)c2)o1 | 5% | 14* | -3% | 0% | ? | 48*
O=C(Cn1nnc(-c2ccccc2Cl)n1)N1CCN(S(=O)(=O)c2ccc(Cl)cc2)CC1 | 0% | -3 | 17% | 5% | 1% | -3
Cc1ccc(NC(=O)[C@@H](c2ccccc2)N2Cc3ccccc3C2=O)cc1F | -2% | . | . | . | . | .
CCOc1ccc(/C=N/NC(=O)Nc2ccccc2)cc1 | 0% | 41* | 1% | -1% | 5% | 69*
NC(=O)/C(=C/c1cccnc1)NC(=O)c1ccccc1 | -1% | -1 | 3% | -3% | 5% | 7
CCOC(=O)c1sc(NC(=O)c2ccc(CC)s2)nc1C | 2% | 40* | 11% | -2% | 8% | 105*
CCCCNC(=O)c1cc2ccccc2s1 | 1% | 38* | -17% | 3% | -11% | 71*
Cc1[nH]n(-c2ccccc2)c(=O)c1C(C[N+](=O)[O-])c1ccc(F)cc1 (centres undefined) | 0% | -2 | ? | 6% | ? | -6
O=C(Nc1cccnc1)Nc1cccc([N+](=O)[O-])c1 | -2% | -1 | -7% | -1% | 9% | 22
O=C(CC(Nc1ccc(F)cc1)C(=O)O)c1ccccc1 (centres undefined) | -21% | 37* | -14% | -30% | -13% | 41*
CCc1ccc(NC(=O)CCc2c(C)nn(-c3ccc(N4CCCCC4)nn3)c2C)cc1 | 0% | 49* | -3% | 10% | 5% | 81*
Cc1ccc(-c2nc(NCc3cccnc3)c3ccccc3n2)cc1 | -3% | 14* | -15% | 0% | 6% | -5
O=C(CSc1ncn[nH]1)Nc1nc(-c2ccccc2)ns1 | 1% | 34* | -2% | 4% | 25% | 49*
Cc1cc(C(=O)NC2CCCc3c2cnn3-c2ccc(C)c(C)c2)n(C)n1 (centres undefined) | 8% | -1 | -1% | -1% | . | -2
CC[C@@H](C)[C@@H](C(=O)Nc1ccc(C)cc1)N1Cc2ccccc2C1=O | -3% | . | . | . | . | .
Cc1ccc(NC(=O)c2ccc(C)c(S(=O)(=O)N3CCCCCC3)c2)cc1 | -1% | . | . | . | . | .
O=C(COc1ncnc2ccccc12)c1ccc2c(c1)OCCO2 | 3% | 55* | -4% | 2% | 5% | 132*
O=C(NC1C2CC3CC(C2)CC1C3)c1ccc2c(c1)OCO2 (centres undefined) | -3% | 28* | 2% | -4% | 10% | 36*
COc1cccc(NC(=O)c2c(N3CCCC3=O)c3cc(C)ccc3n2C)c1 | 3% | . | . | . | . | .
OC1=C(O)c2nc3cc(F)ccc3nc21 | -1% | -2 | 15% | -12% | ? | 26
O=C(COC(=O)/C=C/c1cccc(F)c1)Nc1ccc(Cl)cn1 | 0% | 0 | -8% | 1% | 0% | 27
SMILES | TbPYK inhibitor | Cycloheximide cs | RE007 growth inh | LmPK inh | FBPA Giardia inh | Shiga toxin inh
Cc1cccc(CCNC(=O)c2cccc(N3CCCC3=O)c2)c1 | 2% | 44* | -8% | -2% | . | 75*
Cc1ccccc1CNC(=O)c1ccc(CS(=O)Cc2ccc(Cl)cc2)o1 (centres undefined) | 0% | . | . | . | . | .
C/C(=N\NC(=O)C1COc2ccccc2O1)c1ccccn1 (centres undefined) | -3% | 16* | ? | -1% | -18% | 24
CCOc1ccc(NC(=O)c2oc3ccccc3c2NC(=O)Cc2ccc(F)cc2)cc1 | -3% | . | . | . | . | .
Fc1cccc(NC(=S)Nc2ccc(Br)cc2)c1 | 4% | 19* | 7% | -1% | -4% | 28
O=C(NCc1ccccc1)c1c[nH]c2ccccc2c1=O | -3% | 1 | -12% | -8% | 7% | 15
COc1cccc(NS(=O)(=O)NC(=O)c2c(C)[nH]c3ccccc23)c1 | 5% | 31* | -4% | 6% | 3% | 30*
CC(=O)c1ccc(NC(=O)Nc2cccnc2)cc1 | -1% | 28* | -3% | -7% | . | 23
CC(CC(=O)Nc1ncc([N+](=O)[O-])s1)c1ccccc1 (centres undefined) | -9% | 26* | ? | 10% | -6% | 87*
O=C(/C=C/c1ccc(-c2ccc(F)cc2)o1)N1CCCC1 | -3% | 39* | -19% | 0% | 3% | 64*
COc1ccc(Nc2nnc(-c3ccc(C)c(S(=O)(=O)NCc4nc5ccccc5[nH]4)c3)c3ccccc23)cc1 | 2% | . | . | . | . | .
Cc1ccc(NC(=O)c2ccc3c(c2)OCO3)cc1S(=O)(=O)N1CCOCC1 | 0% | . | -1% | . | . | .
CCCCN(C)CCNC(=O)CN1C(=O)CSc2ccc(S(=O)(=O)N3CCCC3)cc21 | -9% | 4 | -6% | 4% | 3% | -5
COc1ccc(-c2csc(NC(=S)NC(=O)c3ccco3)n2)cc1Br | 3% | 10 | -3% | -2% | . | 4
O=C(/C=C/c1ccccc1Cl)NCc1ccco1 | -3% | 43* | -13% | 5% | 0%[12.9 µM] | 63*
O=C(/C=C/c1ccc([N+](=O)[O-])s1)N1CCCC1 | 1% | -2 | ? | 0% | -5% | 10
O=C(/C=C/c1ccco1)Nc1cccnc1 | -12% | 21* | 5% | ? | -18% | 47
O=C(COn1nnc2ccccc21)N1CCN(Cc2ccccc2)CC1 | -2% | 50* | -10% | 0% | -6% | 96*
O=C(CCCOc1ccccc1)NCCc1nc2ccccc2[nH]1 | -7% | -2 | -16% | 2% | 0% | -8
Cc1ccc(-n2c(=O)c3c4c(sc3n(Cc3ccccc3C)c2=O)CCC4)cc1C | 1% | . | . | . | . | .
O=C(c1cccc(F)c1)N1CCc2ccccc21 | -3% | 5 | 8% | 1% | -1% | -9
CCOc1ccc(C(=O)N/N=C/c2cccc3cccnc23)cc1 | 4% | 35* | -21% | 2% | -21% | 70
CCNC(=O)COc1ccc(Br)cc1Cl | -5% | 28* | -23% | -1% | 0% | 60*
CCOc1ccc(C(=O)NC(=S)NCCCN2CCOCC2)cc1 | 1% | -2 | -11% | -1% | -3% | -4
O=C(CSCn1nnc2c(=O)[nH]c(Cc3ccc(F)cc3)nc21)Nc1cccc(C(F)(F)F)c1 | 7% | . | . | . | . | .
